Records with an inconclusive call do not appear. Where a call stands in place of a potency, no number is given. Calls of active or inactive are those of the source. Calls come from the whole dose curve; as a rule, active = well fitted inhibition curve with a large enough effect; inconclusive = small, poorly fitted or top-dose-only effect; inactive = no such curve, though single readings can be large or run the other way.
Each compound was assayed against N-terminal Xaa-Pro-Lys N-methyltransferase 1 (Homo sapiens) (UniProt Q9BV86) (assay: qHTS Assay for Inhibitors of N-terminal methyltransferase 1 (NTMT1): MTaseGlo Assay Confirmatory Screen, Round 1). Conditions: Recombinant NTMT1, MTase-Glo SAH luminescence; series mostly up to 57.1 µM.
Text: Assay Submitter (PI): Rong Huang Ph.D, Purdue University, West Lafayette, IN 47907 The N-terminal methytransferase 1 is the first methyltransferase that methylates protein alpha-N-amines and plays an important role in regulating cell mitosis, chromatin interactions and DNA repair. It is observed to be over-expressed in various cancer patient tissues like malignant melanoma and colorectal cancer tissues. Knockdown of NTMT1 in cancer cells causes cell mitotic defects and enhances sensitivity to DNA damaging chemotherapeutics. […] These critical cellular processes in which NTMT1 is implicated, coupled with emerging links to cellular dysfunction, strengthen the inference that NTMT1 is a compelling novel anticancer target. Progress have been made in understanding the molecular properties of NTMT1 and the biological consequences of protein alpha-N-terminal methylation, but there are no specific small molecule probes available for NTMT1 to fully characterize its MTase activity. To address this unmet need, a panel of assay is created and established to enable quantitative high-throughput screening (qHTS) for novel, potent, and selective small molecule NTMT1 inhibitors. Two orthogonal qHTS that use different reagents (ThioGlo vs. MTaseGlo) are developed for primary robotic screening against the NCATS chemical library of more than 400,000 small molecules. Identified inhibitors are reacquired, validated, and further characterized. MTaseGlo Assay is a luminescence screen that measure the activity of methyltransferases based on the reaction product S-adenosyl homocysteine (SAH). The substrate SAM is converted to SAH upon enzyme activation. MTase-Glo reagent and detection solution convert SAH to ATP and measure the light from the luciferase reaction. […] Early Translation Branch (ETB) National Center for Advancing Translational Sciences (NCATS) National Institute of Health (NIH)
Materials: NTMT1 enzyme, substrate SPKRIA, control peptide RCC1-6 is provided by the Huang laboratory. MTaseGlo Assay: In brief, 3 µL of enzyme mixture (final concentrations of 125 nM and 100 µM for NTMT1 and SAM, respectively) into all wells of a 1,536-well solid-bottom white plate (Greiner Bio One, Monroe, NC). 23 nL of DMSO or Ac-RCC1-10 (final concentration range 234 nM to 143 microM) was transferred via Wako Pin-tool (Wako Automation, Richmond, VA) and incubated (RT) for ~15 minutes. Next, 1 µL of substrate (final concentration 1 µM) or buffer was dispensed, and the reaction proceeded for 30 minutes (RT, protected from light) followed by a 1 microL addition of [5X] MTase-Glo Reagent(R). Samples were incubated (RT, protected from light) for 30 minutes to allow for SAH to be converted to ADP, followed by a 5 microL addition of [1X] MTase-Glo Detection Solution(R) to allow for ADP to be converted to ATP, which was then detected with a luciferase reaction. Samples were centrifuged for 15 seconds at 1,000 RPM's, followed by a RT incubation for 30 minutes. Plates were then read using Luminescence optics on a ViewLux detector. Data were normalized to no-enzyme (0% activity) and no-inhibitor (DMSO; 100%) controls, and the resulting percent inhibition data were fitted to a 4-parameter Hill equation using Graphpad Prism.
Potency is the fitted concentration of half-maximal effect.

Chain of N-terminal Xaa-Pro-Lys N-methyltransferase 1 (Homo sapiens) (Q9BV86 whole entry, looked up): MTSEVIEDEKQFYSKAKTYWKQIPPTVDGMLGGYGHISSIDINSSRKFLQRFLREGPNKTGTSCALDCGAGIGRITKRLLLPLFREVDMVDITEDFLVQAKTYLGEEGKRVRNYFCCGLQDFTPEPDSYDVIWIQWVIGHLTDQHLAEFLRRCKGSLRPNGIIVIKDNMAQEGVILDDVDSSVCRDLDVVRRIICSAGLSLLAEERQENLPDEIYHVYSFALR

| SMILES | Potency |
| --- | --- |
| C=C1O[C@@](CO)(n2cnc3c(N)ncnc32)[C@H](O)[C@@H]1O | inactive |
| Nc1ncnc2c1ncn2C1O[C@H](COP(=O)(O)O)[C@@H](O)[C@H]1O (stereo not given in full) | inactive |
| COc1cc2c(NC3CCN(C)CC3)nc(N3CCCN(C)CC3)nc2cc1OCCCN(C)C | inactive |
| COc1cc2nc(N3CCN(C)CC3)nc(NC3CCN(C)CC3)c2cc1OC | inactive |
| CNc1ncnc2c1ncn2[C@@H]1O[C@H](CO)[C@@H](O)[C@H]1O | inactive |
| Nc1ncnc2c1ncn2[C@H]1C[C@H](O)[C@@H](CO)O1 | inactive |
| Nc1ncnc2c1ncn2[C@@H]1O[C@H](COP(=O)(O)OP(=O)(O)OP(=O)(O)O)[C@@H](O)[C@H]1O | inactive |
| Nc1ncnc2c1ncn2[C@H]1O[C@@H](CO)[C@@H](O)[C@H]1N | inactive |
| OCC1OC(n2cnc3c(NO)ncnc32)C(O)C1O (stereo not given) | inactive |
| COc1cc2c(NC3CCN(CC4CCCCC4)CC3)nc(N3CCCCC3)nc2cc1OCCCN1CCCCC1 | inactive |
| COc1cc2nc(Nc3ccccc3)nc(NC3CC3)c2cc1OC | inactive |
| OC[C@H]1O[C@H](n2cnc3c(NC4CCCC4)nc(Cl)nc32)[C@@H](O)[C@@H]1O | inactive |
| CNc1ncnc2c1ncn2[C@@H]1O[C@H](COP(=O)(O)O)[C@@H](O)[C@H]1O | inactive |
| OC[C@H]1O[C@@H](n2cnc3c(N[C@H]4C[C@H]5CC[C@@H]4C5)ncnc32)[C@H](O)[C@@H]1O | inactive |
| COc1cc2nc(N3CC[C@H](N(C)C)C3)nc(NC3CC3)c2cc1OC | inactive |
| COc1cc2nc(N3CCN(C)CC3)nc(NCCCN(C)C)c2cc1OC | inactive |
| Nc1ncnc2c1ncn2[C@@H]1O[C@@H](CO)[C@H](O)[C@H]1O | inactive |
| Nc1ncnc2c1nc(N1CCCCC1)n2[C@@H]1O[C@@H]2COP(=O)(O)O[C@H]2[C@H]1O | inactive |
| CNC(=O)[C@H]1O[C@H](n2cnc3c(NCc4cccc(I)c4)nc(Cl)nc32)[C@@H](O)[C@@H]1O | inactive |
| COc1cc2nc(N3CCCN(C)CC3)nc(N(C)C)c2cc1OC | inactive |

| SMILES | Potency |
| --- | --- |
| CCN(CC)c1nc(NC2CCN(C)CC2)c2cc(OC)c(OC)cc2n1 | inactive |
| OC[C@H]1O[C@@H](n2cnc3c(Nc4ccccc4)ncnc32)[C@H](O)[C@@H]1O | inactive |
| COc1cc2c(NC3CCN(C)CC3)nc(N3CCN(C)CC3)nc2cc1OCCCN(C)C | inactive |
| CC(C)=CCNc1ncnc2c1ncn2[C@@H]1O[C@H](CO)[C@@H](O)[C@H]1O | inactive |
| Nc1nc(Cl)nc2c1ncn2[C@@H]1O[C@H](CO)[C@@H](O)[C@H]1O | inactive |
| N#Cc1ccc(COC[C@H]2O[C@@H](n3c(NCc4ccc(Cl)c(Cl)c4)nc4c(N)ncnc43)[C@@H](O)[C@@H]2O)cc1 | inactive |
| Nc1nc(Cl)nc2c1ncn2[C@@H]1O[C@H](CO)[C@@H](O)[C@@H]1F | inactive |
| COc1cc2nc(N3CCCN(C)CC3)nc(NC3CCN(C)C3)c2cc1OC (stereo not given) | inactive |
| Nc1ccnc2c1ncn2[C@@H]1O[C@H](CO)[C@@H](O)[C@H]1O | 17.2 µM (active) |
| Nc1ccc(CCNc2ncnc3c2ncn3C2OC(CO)C(O)C2O)cc1 (stereo not given) | inactive |
| Nc1nc(=S)c2ncn([C@H]3O[C@@H](CO)[C@@H](O)[C@@H]3O)c2[nH]1 | inactive |
| COc1cc2c(NC3CCN(C)CC3)nc(N3CCCN(C)CC3)nc2cc1OCCN(C)C | inactive |
| Nc1ncnc2c1ncn2[C@@H]1O[C@H](COP(=O)(O)O)[C@@H](O)[C@H]1O | inactive |
| COc1cc2c(NC3CCN(C4CCCCC4)CC3)nc(N3CCCCCC3)nc2cc1OCCCN1CCCCC1 | inactive |
| OC[C@H]1O[C@@H](n2cnc3cncnc32)[C@H](O)[C@@H]1O | 13.7 µM (active) |
| COc1cc2nc(N3CCN(C)CC3)nc(NC3CCCCC3)c2cc1OC | inactive |
| Nc1nc(Nc2ccccc2)nc2c1ncn2[C@@H]1O[C@@H](CO)[C@H](O)[C@H]1O | inactive |
| NC[C@H]1O[C@@H](n2cnc3c(N)ncnc32)[C@H](O)[C@@H]1O | 19.3 µM (active) |
| CCNc1nc(N2CCCN(C)CC2)nc2cc(OC)c(OC)cc12 | inactive |
| Cc1cc(C)c(CNC(=O)c2cc(-c3ccc(CN4CCOCC4)cc3)cc3c2cnn3C2CCCC2)c(=O)[nH]1 | inactive |

Reference: PubChem BioAssay AID1347145 (National Center for Advancing Translational Sciences (NCATS), 2019)
